SARS PLpro yeast-1: inhibitors of SARS-CoV papain-like protease in yeast; S. cerevisiae expressing SARS-CoV PLpro, growth rescue; Potency, µM (highest dose often 32.9 µM), most hits filed as activators; 330,000 tested, 0.19% active; calls by dose curve; also: nearly all actives have a fitted effect of over 55% in size
FMDV antiviral: foot and mouth disease virus antiviral activity; Potency, µM (series often up to 57.9 µM), usual class: inhibitors; 410,000 tested, 1.2% active; AID 1159524; FMDV antiviral cell-based qHTS; calls by dose curve; tested in HEK293T cells; also: read-out not given here; nearly all actives have a fitted effect of over 45% in size
HCMV antiviral: blocks human cytomegalovirus replication; HFF cells, HCMV-luciferase reporter, 72 h; stronger effect = lower value; activity change, negative = inhibition, % at 57.5 µM; 410,000 tested, 4.5% active; AID 1259415; in the data active = activity change below about -60%; inconclusive = no clear call, values can overlap the other calls; inactive = above about -39%
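Screen run at 2 compound doses on HFFs infected with reporter HCMV, MOI 1 PFU/cell. Luciferase activity from cell lysates at 72 h post infection gave inhibition relative to buffer-only and Salinomycin wells.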
MARV entry inh: Marburg virus entry inhibition; Marburg virus pseudotyped entry inhibition, cell reporter; Potency, µM (titrated, usually from 37.8 µM), usual class: inhibitors; 300,000 tested, 1.8% active; AID 540276; calls by dose curve; tested in HEK293 cells
Lassa entry inh: blocks Lassa virus binding to or entry into cells. Lassa virus pseudotype entry inhibition, cell reporter. Potency, µM (top dose mostly 37.9 µM), hits mostly inhibitors. 300,000 tested, 1.2% active. AID 540256; calls by dose curve; tested in HEK293 cells; also: nearly all actives have a fitted effect of over 50% in size
HCV inh: HCV inhibition; Huh7.5.1 HCVcc-Cre infection, luciferase reporter, 44 h; Potency, µM (series often up to 41.8 µM), usual class: inhibitors; 340,000 tested, 3.4% active; active = well fitted inhibition curve with a large enough effect; inconclusive = small, poorly fitted or top-dose-only effect, or another doubt; inactive = no such curve, though single readings can be large or run the other way
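Luciferase read-out (15 sec integration) after a 15 min room-temperature substrate step quantifies HCVcc-Cre infection. Cells, 1,000 per well, had compound added 4 h post-plating, then virus at ~0.5 moi, and were cultured 44 h.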
SARS PLpro yeast-2: Rescues yeast growth by inhibiting SARS-CoV PLpro. calls only. shares compounds with SARS PLpro yeast-1. 1,000 tested, 19% active. yeast expressing SARS-CoV PLpro, growth phenotype rescue; call rule not given here
A number is an active result; – = inactive; ? = inconclusive; · = no result given; + = active, no number. Sampled rows, rich in hits. Any-hit rate of the full collection: about 8%.

SMILES	SARS PLpro yeast-1	FMDV antiviral	HCMV antiviral	MARV entry inh	Lassa entry inh	HCV inh	SARS PLpro yeast-2
CC(C)OCCCNC(=O)CSc1c2c(nc3ccc(Cl)cc13)CCCC2	·	?	–	–	–	·	·
COc1cccc(CN(C)C(=O)CC2C(=O)NCCN2C2Cc3ccccc3C2)c1 (centres undefined)	·	–	–	–	–	–	–
COc1ccc(CNCC(O)(c2ccc(F)cc2)c2ccc(F)cc2)cc1OC	–	?	?	·	·	?	·
Cc1cc2cccc(C)c2nc1SCC(=O)NNC(=O)c1ccco1	–	–	?	–	–	–	·
Cc1cccc(-n2ncc3c(N4CCCC4)ncnc32)c1	–	·	–	?	?	?	·
Cc1ccc(OCc2nc(-c3ccccn3)no2)c(Br)c1	–	–	–	?	?	–	·
COC(=O)c1cc(OC)c(OC)cc1NCC(=O)Nc1ccc(C)cc1	4.5µM	–	–	–	–	–	–
CC(=O)N1CCc2cc(S(=O)(=O)NC(C(=O)Nc3ccc(C)cc3C)C(C)C)ccc21 (centres undefined)	·	–	–	–	–	·	·
Cc1ccc2nc(Nc3nc(CSc4nnnn4-c4ccccc4)cc(=O)[nH]3)nc(C)c2c1	?	–	–	–	–	?	–
COc1cc2c(C#N)c(N3CCN(C)CC3)nc(N)c2c(N)n1	–	·	–	–	·	?	·
Cc1ncc(C23CC4CC(CC(C4)C2)C3)[nH]1	13µM	–	–	–	·	–	–
COc1ccc(OC)c(C2C=C(C34CC5CC(CC(C5)C3)C4)NC(=S)N2)c1 (centres undefined)	?	–	?	7.1µM	?	2.5µM	+
O=C(CSc1cccc[n+]1[O-])Nc1cccc(Oc2ccccc2)c1	?	–	–	–	?	–	–
O=C(NCc1ccc(Cl)cc1)C1CCN(c2ncnc3c2nc2n3CCCCC2)CC1	·	–	–	·	–	·	·
C/C(=N\NC(=O)c1cc(-c2cccnc2)nc2ccccc12)c1ccc(O)cc1O	?	–	-94	7.1µM	6.3µM	4µM	–
Cc1cc(C)c(NC(=O)C2CCN(C(=O)N3CC(C)Oc4ccc(Cl)cc43)CC2)c(C)c1 (centres undefined)	·	?	–	·	?	·	·
CC(=O)NC(c1ccco1)c1ccc2cccnc2c1O (centres undefined)	?	–	·	?	?	7.9µM	+
COc1ccc(C2C(=O)N(C3CCC(C)CC3)CC(=O)N2CCc2ccccc2)cc1OC (centres undefined)	·	–	?	·	–	·	·
Cc1ccc(C2=Nc3ccccc3NC(c3ccncc3)=N2)cc1	·	?	–	–	–	·	·
CC(C)CCNS(=O)(=O)c1ccc(N2CCCCS2(=O)=O)cc1	·	–	–	·	–	·	·
CC1(C)Cc2c(cnn2-c2ccc(F)cc2)C(NC(=O)C2=NNC(=O)CC2)C1 (centres undefined)	–	–	–	·	·	–	·
CCC(=O)NC(c1ccc(C)cc1)c1ccc2cccnc2c1O (centres undefined)	?	–	-98	3.2µM	11µM	?	–
COc1cccc(OCCCOc2ccc([N+](=O)[O-])cc2Cl)c1	–	–	–	–	–	–	·
CCCCCC(=O)N/N=C(\C)c1ccc(N2CCCCC2)cc1	14µM	–	–	?	–	–	–
COc1ccc(C(=O)NCC(=O)N2CC=C(c3ccccc3)CC2)cc1OC	–	?	–	·	·	?	·
SMILES	SARS PLpro yeast-1	FMDV antiviral	HCMV antiviral	MARV entry inh	Lassa entry inh	HCV inh	SARS PLpro yeast-2
CCCC(=O)Nc1ccc(C(=O)NNC(=O)c2ccco2)cc1	?	–	–	–	–	–	–
COC(=O)/C=C/[C@@H]1CCCN1c1ccc(OC)cc1	·	·	–	·	·	·	·
COc1ccc(CCNc2nc(-c3ccc(OC)c(OC)c3)cc(C(F)(F)F)n2)cc1OC	·	?	–	?	–	·	·
Cc1cc(NC(c2ccc(Cl)cc2)c2ccc3cccnc3c2O)no1 (centres undefined)	?	–	-98	?	?	2.5µM	–
Cc1ccc(NS(=O)(=O)c2ccc3nc(-c4ccccc4)[nH]c3c2)cc1Cl	·	–	–	–	?	·	·
Clc1ccc(CSc2ncn[nH]2)cc1	–	–	–	–	–	–	·
CN(C)c1ccc(-c2nc3cnccn3c2Nc2cccc(C(F)(F)F)c2)cc1	·	–	–	–	–	·	·
O=C(NCc1ccc(CNC(=O)c2ccco2)cc1)c1ccco1	?	–	–	·	·	–	–
CCCC(=O)NC(c1ccccc1Cl)c1ccc2cccnc2c1O (centres undefined)	2.2µM	–	-97	0.89µM	?	2µM	+
COc1ccc(CNCc2ccc(C(=O)O)s2)cc1	·	–	–	–	–	·	·
O=C(Nc1nnc(S(=O)(=O)N2CCCc3ccccc32)s1)c1ccc(Cl)cc1	·	–	–	·	–	·	·
Cc1c(C)c2c(C)[nH]nc2oc1=O	?	–	–	–	–	–	–
CC1(C)C(=O)C2(CCCCC2)C(=O)OC1c1cccn1-c1ccc([N+](=O)[O-])cc1 (centres undefined)	?	–	–	–	–	–	?
COc1cccc(CO[C@H]2C=C[C@@H](c3ccccc3)O[C@H]2CN=[N+]=[N-])c1	·	·	·	–	·	·	·
O=C(/C=C/c1cccs1)NC(=S)NNC(=O)Cc1cccs1	?	–	–	–	–	–	+
COc1ccc2nc(SCC(O)c3cccc(Br)c3)[nH]c2c1 (centres undefined)	·	–	–	–	–	·	·
O=C(NCC1Cc2cccc(-c3cncnc3)c2O1)C1CC1 (centres undefined)	·	–	·	·	·	·	·
CCOc1ccccc1NC(=O)CN1C(=O)COc2ccc(S(=O)(=O)N3CCCCCC3)cc21	·	–	–	·	–	·	·
O=[N+]([O-])c1cc(-c2nnc(N3CCOCC3)c3ccccc23)ccc1N1CCOCC1	–	?	–	·	·	?	·
CCOc1ccc(CNC(=O)CCCn2c(=O)c3cccn3c3ccc(F)cc32)cc1	·	–	?	·	–	·	·
CCOC(=O)CC(NC(=O)c1ccco1)c1ccc(C)cc1 (centres undefined)	–	–	–	–	–	–	·
CC1CN(C(=O)N2CCC(C(=O)NC3CCCCCC3)CC2)c2cc(Cl)ccc2O1 (centres undefined)	·	–	–	·	?	·	·
O=c1c2ccccc2n2c(-c3ccc(Cl)cc3)nnc2n1CCc1ccccc1	·	–	–	–	–	·	·
Cc1nn2cc(-c3ccc(Cl)cc3)nc2s1	–	–	–	?	?	–	·
COc1nccc(-c2c(-c3ccc(F)cc3)ncn2C2CCC(O)CC2)n1 (centres undefined)	·	–	·	·	·	·	·
Cc1ccc(C(C(=O)NCc2ccccc2)N(Cc2cccs2)C(=O)c2ccc3c(c2)OCCO3)cc1 (centres undefined)	?	–	-69	6.5µM	6.5µM	?	–
CCCC(=O)NC(c1ccc(N(C)C)cc1)c1ccc2cccnc2c1O (centres undefined)	7.1µM	–	-98	?	?	3.2µM	?
COc1ccc(-c2cc(N3C(=O)Nc4ccccc4N3O)n[nH]2)cc1	11µM	–	–	–	–	–	–
O=S1(=O)c2ccccc2N(Cc2cccc(Cl)c2)c2ccccc21	·	?	–	·	–	·	·
CC1=CC(=C2C(=O)c3ccccc3C2=O)C=C(C)N1C	–	–	–	?	?	–	·

Assay outcomes: PubChem BioAssay, National Center for Advancing Translational Sciences (NCATS)
